Laboratory results taken from PubChem BioAssay (Tox21).
Inconclusive results are not listed. A number with no mark means an inactive call. Calls follow the shape of the full dose curve.

target: Muscarinic acetylcholine receptor M1 (Homo sapiens) (UniProt P11229); assay: Cholinergic receptor muscarinic 1 (CHRM1) small molecule antagonists, cell-based qHTS assay (AID 1963588); details: CHRM1-CHO antagonist mode, calcium flux fluorescence; series mostly up to 61.5 µM; activity, negative = inhibition: at the top concentration; also: nearly all actives have a fitted effect of over 40% in size
Sequence (P11229 whole entry, looked up): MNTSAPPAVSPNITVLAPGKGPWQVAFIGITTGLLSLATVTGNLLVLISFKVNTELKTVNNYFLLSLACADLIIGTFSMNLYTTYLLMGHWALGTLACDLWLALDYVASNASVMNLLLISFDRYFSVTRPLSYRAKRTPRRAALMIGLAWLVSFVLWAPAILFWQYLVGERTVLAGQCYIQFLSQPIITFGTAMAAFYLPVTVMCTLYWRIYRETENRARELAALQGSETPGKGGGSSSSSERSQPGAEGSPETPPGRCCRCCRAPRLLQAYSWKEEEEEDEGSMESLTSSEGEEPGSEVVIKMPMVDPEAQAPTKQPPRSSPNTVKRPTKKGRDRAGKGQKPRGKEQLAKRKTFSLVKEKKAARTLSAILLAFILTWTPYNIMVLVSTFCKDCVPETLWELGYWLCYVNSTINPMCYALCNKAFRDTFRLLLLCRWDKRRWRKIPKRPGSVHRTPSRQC
Description: National Center for Advancing Translational Sciences [NCATS]
Division of Preclinical Innovation [DPI]
U.S. Environmental Protection Agency [EPA]
National Institutes of Environmental Health Sciences [NIEHS]
National Toxicology Program [NTP]
U.S. Food and Drug Administration [FDA]
The CHRM1 is a muscarinic receptor. This receptor plays a crucial role in learning and memory processes and has long been identified as a promising therapeutic target for the improvement of cognitive decline in Alzheimer's disease (AD). The CHRM1-CHO cell line stably expressing human muscarinic acetylcholine receptor M1 (CHRM1) can be used for screening agonists and antagonists of interactions between CHRM1 and its ligands. The CHRM1-CHO Calcium Flux Assay is a homogeneous fluorescence-based assay for detecting the intracellular calcium level using FDSS kinetic plate reader system.
Tox21 Assay Protocol Summary:
CHRM1-CHO cells were dispensed at 1000 cells/3uL/well in 1536-well black-clear bottom plates using a Multidrop Dispenser. After the assay plates were incubated at a 37 C/5% CO2 incubator for 18 h, 3 uL of Dye Loading Buffer was transferred to the assay plate by a Flying Reagent Dispenser. The assay plates were incubated at 37 C for 1h. For antagonist mode, 23 nL of compounds dissolved in DMSO, positive controls or DMSO only was transferred to the assay plate by a pin tool. After 5 min incubation at room temperature, 1.5 uL of acetylcholine at 50nM was added to each well. The fluorescence intensity in the plates was measured using FDSS 7000EX kinetic plate reader for 3 min at 1 sec intervals. Each test compound was measured at 15 concentrations in three independent runs.
% is scaled to controls: 0 for no effect and ±100 for the full control effect.

SMILES | activity, negative = inhibition
CCO[Si](OCC)(OCC)OCC | -9.71%
O=C1OC(=O)C2C3C=CC(C3)C12 (stereo not given) | 8.88%
C[N+](C)(C)CCCCCCCCCC[N+](C)(C)C | -14.5% [at 28.3 µM]
O=C(O)c1ccncc1 | -19.7%
O=C1CCC(C2CCCCC2)CC1 | 11.7%
CCN(CC)c1ccc2c(-c3ccc(S(=O)(=O)O)cc3S(=O)(=O)[O-])c3ccc(=[N+](CC)CC)cc-3oc2c1 | 7.67%
CC(C)c1ccc2sc3ccccc3c(=O)c2c1 | -2.93%
O=CN1CCOCC1 | -2.53%
CCc1cc(S(=O)(=O)O)c2cc(C(C)C)cccc1-2 | -0.324% [at 28.3 µM]
COc1ccc(-c2cc(C(F)F)nn2-c2ccc(S(N)(=O)=O)cc2)cc1F | -3.25% [at 28.3 µM]
Cc1c(C(C)C)c(=O)n(-c2ccccc2)n1C | 2.11% [at 28.3 µM]
Oc1cn2c(n1)Nc1ccc(Cl)c(Cl)c1C2 | -10.4% [at 12.6 µM]
CNC(=O)N(c1ccccc1)c1ccccc1 | -2.71%
CCCCCC(C)N (stereo not given) | -1.91% [at 28.3 µM]
FC(F)(F)C(F)(F)C(F)(F)C(F)(F)C(F)(F)C(F)(F)C(F)(F)C(F)(F)C(F)(F)C(F)(F)F | 8.35% [at 5.58 µM]
Nc1ccc(C(=O)NCC(=O)O)cc1 | 10.3% [at 28.3 µM]
CC(C)(C)C(=O)CC(=O)C(C)(C)C | 1.72%
C1CC(COCC2CO2)CCC1COCC1CO1 (stereo not given) | 6.38%
CC1(C)CC(O)CC(C)(C)N1 | -2.39%
Cn1c(N)c(N=O)c(=O)n(C)c1=O | 4.16%

SMILES | activity, negative = inhibition
c1ccc(CCNc2nc(-c3ccccc3)cs2)cc1 | -11.4% [at 28.3 µM]
COC(C)(OC)OC | 8.33%
O=c1c(O)c(O)c1=O | 2.2%
Nc1cc(C(=O)O)c(O)c(S(=O)(=O)O)c1 | 14.4%
O=C(Nc1ccccc1)c1ccccc1O | 0.139%
Cc1c(C(=O)NCCO)[n+](=O)c2ccccc2n1[O-] | 0.222% [at 28.3 µM]
C/C=C/C(=O)CC | 37.8% [at 12.6 µM]
N#Cc1c(F)cccc1F | 25.1%
CCOC(=O)N1CCC(Nc2ccc(Cl)cc2N)CC1 | -32.2% [at 28.3 µM]
CC(C)(C#N)Nc1nc(Cl)nc(NC2CC2)n1 | -10%
Cc1cc(Br)ccc1NC(=O)CCl | -11.3%
Clc1cc(Cl)c(-c2c(Cl)c(Cl)cc(Cl)c2Cl)cc1Cl | 2.27% [at 28.3 µM]
Cn1c(=O)[nH]c2ncn(C)c2c1=O | -5.29%
Nc1ccc(Cl)cc1[N+](=O)[O-] | 9.52%
[Cu+] | 3.69%
C=CC(=O)OCCCl | 5.24%
CCOc1ccccc1N | -25.3%
COc1cnc(NS(=O)(=O)c2ccc(N)cc2)nc1 | 15.8% [at 28.3 µM]
COC(=O)C(C)(C)C | -10.6%
CC(=O)c1ccc(Cl)c(Cl)c1Cl | 0.997%
